Test results from PubChem BioAssay (Tox21).
Values joined by “and” are separate entries in the source; they are usually repeats but may differ in a detail not shown here. Equal entries are not always repeated. Records with an inconclusive call do not appear. A call without a number means that no potency is given here. A structure can be active in one record and inactive in another. Active and inactive are the calls of the source. Unless noted, calls come from the whole dose curve.

How the values were obtained:
[1] = Nuclear factor erythroid 2-related factor 2/antioxidant responsive element (Nrf2/ARE) small molecule agonists: qHTS cell viability counter screen in human keratinocytes (AID 1919968; active = well fitted curve in the direction sought with a large enough effect in the repeat runs; an effect the other way counts as inactive or inconclusive; note: nearly all actives have a fitted effect of over 55% in size; note: potency is the fitted concentration of half-maximal effect)
How it was run: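 After a 5 h attachment period, ARE-reporter keratinocytes were dosed with compounds in DMSO and then cultured 23 h at 37 C. Cell viability came from CellTiter-Fluor signal read after a further 1 h.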

[2] = Nuclear factor erythroid 2-related factor 2/antioxidant responsive element (Nrf2/ARE) small molecule agonists: luciferase reporter gene qHTS assay in human keratinocytes (AID 1919969); note: nearly all actives have a fitted effect of over 35% in size; note: potency is the fitted concentration of half-maximal effect
[3] = target: Gonadotropin-releasing hormone receptor (Homo sapiens) (UniProt P30968); test: Human gonadotropin-releasing hormone receptor (GnRHR) small molecule agonists, calcium flux assay in GnRHR-HEK293 cells (AID 1920063); note: nearly all actives have a fitted effect of over 35% in size
How it was run: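 We seeded human GnRHR-expressing HEK293 cells for 18 hours, loaded them with calcium dye for an hour at 37 C, added test compounds, and recorded fluorescence intensity kinetically for three minutes.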

[4] = target: KiSS-1 receptor (Homo sapiens) (UniProt Q969F8); test: Human kisspeptin (KISS1R) small molecule agonists, calcium flux assay in KISS1R-HEK293 cells (AID 1920064; active = well fitted curve in the direction sought with a large enough effect in the repeat runs; an effect the other way counts as inactive or inconclusive)
How it was run: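 Kinetic calcium assay, 1 s sampling over 3 min at Ex/Em 480/540, in HEK293 cells engineered with human KISS1R; compounds delivered in DMSO after 1 h dye loading.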

[5] = G protein-coupled receptor (GPCR) small molecule agonists, calcium flux assay: HEK293 wild type cell line counter screen (AID 1920065)
How it was run: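 Calcium-sensitive dye, loaded 1 h at 37 C into cells cultured 18 h, reports compound-evoked calcium release as fluorescence (Ex/Em 480/540), measured over 3 min. Agonist mode; 15-point titrations, triplicate.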

[6] = p53 small molecule agonists, cell-based qHTS assay with human liver microsomes: qHTS cell viability counter screen (AID 1963579); note: nearly all actives have a fitted effect of over 45% in size; note: potency is the fitted concentration of half-maximal effect
How it was run: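 In this multiplexed counter screen, the reporter plates were subsequently treated with CellTiter-Glo so that cell viability, reflected by luminescence, could be recorded for p53RE-bla cells dosed 16 h with compounds under microsomal activation (HLM and NADPH).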

[7] = p53 small molecule agonists, cell-based qHTS assay with rat liver microsomes: qHTS cell viability counter screen (AID 1963580); note: nearly all actives have a fitted effect of over 45% in size
How it was run: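 p53RE-bla HCT-116 cells (4,000/well) rested 5 h at 37 C, then given Tox21 compounds in DMSO with rat liver microsomes (0.5 mg/mL final) plus NADPH (0.5 mg/mL final) for 16 h at 37 C. Viability read by CellTiter-Glo luminescence after 30 min at room temperature.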

[8] = p53 small molecule agonists, cell-based qHTS assay: qHTS cell viability counter screen (AID 1963581); note: nearly all actives have a fitted effect of over 45% in size; note: potency is the fitted concentration of half-maximal effect
How it was run: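 Following 5 h attachment, HCT-116 p53RE-bla cells took up compound for 16 h at 37 C; the reporter was read with B/G FRET substrate (2 h RT), and viability then via CellTiter-Glo ATP luminescence.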

[9] = target: 5-hydroxytryptamine receptor 2A (Homo sapiens) (UniProt P28223); test: 5-hydroxytryptamine receptor 2A (HTR2A) small molecule antagonists, cell-based qHTS assay (AID 1963586); note: nearly all actives have a fitted effect of over 45% in size
How it was run: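 Antagonist-mode intracellular calcium assay: DOI (4 nM) added after 5 min compound pre-incubation at room temperature to dye-loaded HTR2A-CHO cells. Fluorescence followed for 3 min, sampled every second.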

[10] = target: 5-hydroxytryptamine receptor 2A (Homo sapiens) (UniProt P28223); test: 5-hydroxytryptamine receptor 2A (HTR2A) small molecule agonists, cell-based qHTS assay (AID 1963587); note: nearly all actives have a fitted effect of over 30% in size
How it was run: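 HTR2A-CHO cells, plated 18 h at 37 C/5% CO2, dye-loaded 1 h at 37 C; compounds in DMSO added by pin tool (agonist mode). Intracellular calcium flux read as kinetic fluorescence on FDSS over 2 min at 1 s intervals.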

[11] = target: Muscarinic acetylcholine receptor M1 (Homo sapiens) (UniProt P11229); test: Cholinergic receptor muscarinic 1 (CHRM1) small molecule antagonists, cell-based qHTS assay (AID 1963588); note: nearly all actives have a fitted effect of over 40% in size
How it was run: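 CHRM1-CHO calcium-flux assay, antagonist mode. Cells were seeded 18 h, dye-loaded 1 h at 37 C and given compound for 5 min at RT, then acetylcholine was added at 50nM. FDSS fluorescence was read 3 min; 15 concentrations, three runs.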

[12] = target: Muscarinic acetylcholine receptor M1 (Homo sapiens) (UniProt P11229); test: Cholinergic receptor muscarinic 1 (CHRM1) small molecule agonists, cell-based qHTS assay (AID 1963589); note: nearly all actives have a fitted effect of over 35% in size
How it was run: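 Measures agonist-induced intracellular calcium rise. Stable human CHRM1 CHO line, 1 h dye load at 37 C, compounds from DMSO, kinetic fluorescence read.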

[13] = cAMP Responsive Elements (CRE) small molecule agonists, cell-based qHTS assay (AID 1963590)
How it was run: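 A CRE-responsive beta-lactamase reporter in HEK 293T cells was used. Treatment ran 3 h at 37 C; detection used LiveBLAzer B/G FRET substrate for 2 h at room temperature.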

[14] = cAMP Responsive Elements (CRE) small molecule antagonists, cell-based qHTS assay (AID 1963591; active = well fitted inhibition curve with a large enough effect in the signal ratio in the repeat runs, not every such curve was filed as active; the % refers to the signal ratio)
How it was run: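 HEK293T cells carrying a CRE-driven beta-lactamase reporter receive compound and NKH477 (0.25 uM final) for 3 h. Fluorescence from LiveBLAzer B/G FRET substrate is read after 2 h at room temperature.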

[15] = target: Beta-2 adrenergic receptor (Homo sapiens) (UniProt P07550); test: Adrenergic beta2 receptor (ADRB2) small molecule antagonists, cell-based qHTS assay (AID 1963592); note: series mostly up to about 92 µM; nearly all actives have a fitted effect of over 50% in size
How it was run: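 Cells (CHO, stable ADRB2 overexpression) incubated 18-20hr at 37C; compounds added from DMSO; agonist mix (1nM isoproterenol, 100uM IBMX, 25uM Ro-20-1724) added; 0.5hr RT; d2-cAMP and anti-cAMP-cryptate added; 1hr RT; 665/615 nm read.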

[16] = target: D(2) dopamine receptor (Homo sapiens) (UniProt P14416); test: Dopamine D2 receptor (DRD2) small molecule antagonists, cell-based qHTS assay (AID 1963595; active = well fitted inhibition curve with a large enough effect in the signal ratio in the repeat runs, with a control signal flat; the % refers to the signal ratio)
How it was run: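 Antagonism was scored as restored cAMP in HEK293-DRD2 cells. These cells were stimulated with 200 nM NKH477 and 12 nM quinpirole for 30 min at room temperature, in the presence of 0.1 mM Ro20-1724.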

[17] = target: D(2) dopamine receptor (Homo sapiens) (UniProt P14416); test: Dopamine D2 receptor (DRD2) small molecule agonists, cell-based qHTS assay (AID 1963594); note: nearly all actives have a fitted effect of over 35% in size
How it was run: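 HEK293 cells stably expressing DRD2 were cultured 24 h at 37 C, then given Ro20-1724 (0.1 mM final) and compounds for 10 min at room temperature. NKH477 (200nM) was then added for 30 min. cAMP was read by HTRF.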

[18] = target: Beta-2 adrenergic receptor (Homo sapiens) (UniProt P07550); test: Adrenergic beta2 receptor (ADRB2) small molecule agonists, cell-based qHTS assay (AID 1963593);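 note: CHO cells stably overexpressing human ADRB2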
How it was run: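 CHO cells stably over-expressing ADRB2 were plated overnight at 37C, then dosed with compounds plus a stimulation mix containing 100uM IBMX and 25uM Ro-20-1724 for 0.5hr at room temperature. cAMP was measured by HTRF competition, 1hr.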

Chain of Gonadotropin-releasing hormone receptor (Homo sapiens) (P30968 whole entry, looked up): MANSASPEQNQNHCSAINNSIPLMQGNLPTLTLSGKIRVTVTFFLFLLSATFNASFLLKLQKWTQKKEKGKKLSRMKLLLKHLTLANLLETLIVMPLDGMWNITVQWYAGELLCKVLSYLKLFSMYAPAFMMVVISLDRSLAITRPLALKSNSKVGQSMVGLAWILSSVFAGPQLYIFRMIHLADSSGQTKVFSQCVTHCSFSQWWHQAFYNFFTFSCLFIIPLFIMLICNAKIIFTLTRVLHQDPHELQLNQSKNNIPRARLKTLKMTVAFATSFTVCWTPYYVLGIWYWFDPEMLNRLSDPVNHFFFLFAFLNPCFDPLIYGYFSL
Chain of 5-hydroxytryptamine receptor 2A (Homo sapiens) (P28223 whole entry, looked up): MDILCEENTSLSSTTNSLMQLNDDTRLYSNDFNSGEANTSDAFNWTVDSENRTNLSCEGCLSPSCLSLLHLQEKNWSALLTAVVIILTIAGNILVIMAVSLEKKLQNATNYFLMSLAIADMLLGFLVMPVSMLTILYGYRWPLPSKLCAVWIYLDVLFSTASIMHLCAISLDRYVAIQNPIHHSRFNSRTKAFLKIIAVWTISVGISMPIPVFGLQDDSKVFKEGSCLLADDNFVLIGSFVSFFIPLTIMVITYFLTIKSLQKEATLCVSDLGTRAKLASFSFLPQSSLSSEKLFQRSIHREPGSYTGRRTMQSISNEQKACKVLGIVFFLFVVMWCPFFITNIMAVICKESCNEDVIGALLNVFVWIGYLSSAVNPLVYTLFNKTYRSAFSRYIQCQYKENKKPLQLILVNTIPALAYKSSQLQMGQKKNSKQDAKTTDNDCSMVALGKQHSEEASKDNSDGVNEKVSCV
Chain of D(2) dopamine receptor (Homo sapiens) (P14416 whole entry, looked up): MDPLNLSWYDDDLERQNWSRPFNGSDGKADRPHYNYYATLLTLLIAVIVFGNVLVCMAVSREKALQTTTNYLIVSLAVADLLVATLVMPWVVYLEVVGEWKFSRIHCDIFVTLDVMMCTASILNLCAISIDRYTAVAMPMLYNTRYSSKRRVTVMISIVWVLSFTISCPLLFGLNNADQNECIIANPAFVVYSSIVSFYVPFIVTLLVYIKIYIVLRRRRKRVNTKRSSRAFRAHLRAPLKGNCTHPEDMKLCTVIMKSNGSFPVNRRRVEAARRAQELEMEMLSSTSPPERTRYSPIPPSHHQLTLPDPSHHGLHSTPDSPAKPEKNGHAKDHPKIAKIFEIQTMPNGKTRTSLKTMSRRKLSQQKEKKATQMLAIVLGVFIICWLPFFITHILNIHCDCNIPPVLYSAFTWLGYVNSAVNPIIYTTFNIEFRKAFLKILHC
Chain of KiSS-1 receptor (Homo sapiens) (Q969F8 whole entry, looked up): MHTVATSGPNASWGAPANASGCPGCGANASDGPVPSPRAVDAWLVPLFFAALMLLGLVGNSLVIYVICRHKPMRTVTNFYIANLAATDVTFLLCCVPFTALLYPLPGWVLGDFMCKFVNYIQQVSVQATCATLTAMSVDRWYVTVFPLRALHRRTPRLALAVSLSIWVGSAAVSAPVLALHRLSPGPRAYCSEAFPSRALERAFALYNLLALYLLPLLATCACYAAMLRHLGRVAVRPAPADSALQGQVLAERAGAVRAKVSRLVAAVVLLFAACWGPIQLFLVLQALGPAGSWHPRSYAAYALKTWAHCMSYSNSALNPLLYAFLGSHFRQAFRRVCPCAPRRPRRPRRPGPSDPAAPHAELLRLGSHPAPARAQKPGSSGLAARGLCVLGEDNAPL
Chain of Muscarinic acetylcholine receptor M1 (Homo sapiens) (P11229 whole entry, looked up): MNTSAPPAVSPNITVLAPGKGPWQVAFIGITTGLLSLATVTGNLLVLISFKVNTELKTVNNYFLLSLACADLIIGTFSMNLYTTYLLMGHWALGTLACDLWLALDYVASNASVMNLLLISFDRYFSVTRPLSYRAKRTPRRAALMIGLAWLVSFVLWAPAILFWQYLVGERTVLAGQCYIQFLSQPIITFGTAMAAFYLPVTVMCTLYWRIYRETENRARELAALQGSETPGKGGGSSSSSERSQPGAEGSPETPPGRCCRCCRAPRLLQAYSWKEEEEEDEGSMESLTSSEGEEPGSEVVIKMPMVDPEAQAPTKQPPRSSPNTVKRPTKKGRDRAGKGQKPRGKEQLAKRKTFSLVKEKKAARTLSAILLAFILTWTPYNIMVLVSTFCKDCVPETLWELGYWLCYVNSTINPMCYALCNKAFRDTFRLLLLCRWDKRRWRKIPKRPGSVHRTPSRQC
Chain of Beta-2 adrenergic receptor (Homo sapiens) (P07550 whole entry, looked up): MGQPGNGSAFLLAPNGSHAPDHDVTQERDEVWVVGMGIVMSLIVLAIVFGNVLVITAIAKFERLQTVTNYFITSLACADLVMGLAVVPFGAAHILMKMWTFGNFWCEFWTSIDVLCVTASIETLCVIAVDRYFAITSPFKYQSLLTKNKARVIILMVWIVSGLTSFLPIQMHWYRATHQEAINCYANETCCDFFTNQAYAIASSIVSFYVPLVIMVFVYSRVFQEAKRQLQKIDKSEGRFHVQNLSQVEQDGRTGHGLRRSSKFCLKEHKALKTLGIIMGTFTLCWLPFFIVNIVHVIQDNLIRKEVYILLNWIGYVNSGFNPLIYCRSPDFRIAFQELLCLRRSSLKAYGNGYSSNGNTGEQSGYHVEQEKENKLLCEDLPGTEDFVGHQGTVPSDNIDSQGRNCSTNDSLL

| Compound | Potency [1] | Potency [2] | Potency [3] | Potency [4] | Potency [5] | Potency [6] | Potency [7] | Potency [8] | Potency [9] | Potency [10] | Potency [11] | Potency [12] | Potency [13] | Potency [14] | Potency [15] | Potency [16] | Potency [17] | Potency [18] |
| --- | --- | --- | --- | --- | --- | --- | --- | --- | --- | --- | --- | --- | --- | --- | --- | --- | --- | --- |
| CN(C)C(=O)Cl | inactive | inactive | inactive | inactive | inactive | inactive | inactive | 45.7 µM (active) and inactive | inactive | inactive | inactive | inactive | inactive | inactive | inactive | inactive | – | – |
| CCc1cccc(CC)c1N(COC)C(=O)CCl | inactive | 47 µM (active) and 54.5 µM (active) | inactive | inactive | inactive | inactive | inactive | inactive | inactive | inactive | – | inactive | – | – | inactive | inactive | inactive | – |
| O=C(O)c1cc(Oc2ccc(C(F)(F)F)cc2Cl)ccc1[N+](=O)[O-] | inactive | inactive | inactive | inactive | inactive | inactive | inactive | inactive | inactive | inactive | inactive | inactive | – | inactive | inactive | inactive | inactive | inactive |
| CC(Cl)(Cl)C(=O)O | inactive | inactive | inactive | inactive | inactive | inactive | inactive | inactive | inactive | inactive | inactive | inactive | inactive | – | inactive | inactive | inactive | inactive |
| CC1C=[C-]C=C1.[C-]#[O+].[C-]#[O+].[C-]#[O+].[Mn] | inactive | inactive | inactive | inactive | inactive | inactive | inactive | inactive | inactive | inactive | inactive | – | inactive | – | inactive | inactive | inactive | inactive |
| CC[N+]1(C)CCCC1 | inactive | 70.3 µM (active) and inactive | inactive | inactive | inactive | 41.8 µM (active) and inactive | inactive | inactive | inactive | inactive | inactive | inactive | inactive | inactive | – | inactive | inactive | inactive |
| O=C(NC(=O)c1c(F)cccc1F)Nc1ccc(Cl)cc1 | inactive | inactive | inactive | inactive | inactive | inactive | inactive | inactive | inactive | inactive | inactive | inactive | inactive | inactive | inactive | inactive | inactive | – |
| Clc1ccccc1-c1nnc(-c2ccccc2Cl)nn1 | inactive | 19.2 µM (active) and 5.43 µM (active) | inactive | inactive | inactive | inactive | inactive | inactive | inactive | – | inactive | inactive | inactive | inactive | inactive | – | inactive | inactive |
| Nc1ccc(N)cc1 | inactive | 61.1 µM (active) and 18.8 µM (active) and inactive | inactive | inactive | inactive | inactive | inactive | inactive | inactive | inactive | inactive | – | inactive | inactive | inactive | inactive | – | inactive |
| CCCCCCCCC(=O)NCc1ccc(O)c(OC)c1 | inactive | inactive | inactive | inactive | inactive | inactive | inactive | inactive | inactive | inactive | inactive | inactive | inactive | – | inactive | inactive | inactive | inactive |
| Cc1ccc([N+](=O)[O-])cc1C | inactive | inactive | inactive | inactive | inactive | inactive | inactive | inactive | inactive | – | inactive | inactive | inactive | inactive | inactive | inactive | inactive | inactive |
| OC[C@@H](O)[C@H]1O[C@@H]2O[C@H](C(Cl)(Cl)Cl)O[C@@H]2[C@H]1O | inactive | inactive | inactive | inactive | inactive | inactive | inactive | inactive | inactive | inactive | inactive | inactive | inactive | inactive | inactive | inactive | inactive | – |
| CCCC[n+]1ccccc1C | inactive | inactive | inactive | inactive | inactive | inactive | inactive | inactive | inactive | – | inactive | inactive | inactive | inactive | inactive | – | inactive | inactive |
| CC(C)N(C(=O)CCl)c1ccccc1 | 54.5 µM (active) | 4.86 µM (active) and 10.9 µM (active) | inactive | inactive | inactive | inactive | inactive | inactive | inactive | inactive | inactive | inactive | – | – | inactive | inactive | inactive | inactive |
| O=S(=O)(O)OOS(=O)(=O)O | inactive | inactive | inactive | inactive | inactive | inactive | inactive | inactive | inactive | inactive | inactive | – | inactive | inactive | inactive | inactive | inactive | inactive |
| CCCCCC[n+]1ccccc1 | inactive | 69.2 µM (active) and 69 µM (active) and inactive | inactive | inactive | inactive | 11.6 µM (active) and 9.19 µM (active) and inactive | inactive | inactive | – | – | – | inactive | inactive | inactive | inactive | inactive | inactive | inactive |
